Bioassay records: PubChem, National Center for Advancing Translational Sciences (NCATS)
gsp ag – gsp mutant agonism | gsp mutant cells, cAMP HTRF, 30 min | AID 624287 | Potency, µM (series often up to 76.9 µM), inactives show top-dose activation (cAMP increase), most hits filed as activators | 340,000 tested, 0.13% active; active means well fitted activation curve with a large enough effect; inconclusive means small, poorly fitted or top-dose-only effect, or another doubt; inactive means no such curve, though single readings can be large or run the other way; cell line not stated here;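 further: phosphodiesterase inhibitor Ro 20-1724 added with compounds to block cAMP breakdown; potency means the concentration at half of the fitted maximal effect; nearly all actives have a fitted effect of over 60% in size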
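Cells stably selected in G418 were plated at 2000/well, grown 16-24 hr, then given compounds in DMSO with the PDE inhibitor […] (300 uM solution added) for 30 min at 37C; cAMP was read by HTRF.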
RXFP1 antagonist – RXFP1 (human) relaxin receptor antagonism. Q9HBX9. HEK293-RXFP1, relaxin-stimulated cAMP HTRF, 30 min; active compounds read low. activity change, negative = inhibition, % at 57.5 µM. 350,000 tested, 0.59% active;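 active means activity change of -60% or lower, but not beyond a set lower limit; inconclusive means change between -60% and -40%, or beyond the set limit; inactive means change above -40%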; further: on the % scale 0 is the no-effect control and ±100 the full control effect
Target sequence (Q9HBX9 whole entry, looked up): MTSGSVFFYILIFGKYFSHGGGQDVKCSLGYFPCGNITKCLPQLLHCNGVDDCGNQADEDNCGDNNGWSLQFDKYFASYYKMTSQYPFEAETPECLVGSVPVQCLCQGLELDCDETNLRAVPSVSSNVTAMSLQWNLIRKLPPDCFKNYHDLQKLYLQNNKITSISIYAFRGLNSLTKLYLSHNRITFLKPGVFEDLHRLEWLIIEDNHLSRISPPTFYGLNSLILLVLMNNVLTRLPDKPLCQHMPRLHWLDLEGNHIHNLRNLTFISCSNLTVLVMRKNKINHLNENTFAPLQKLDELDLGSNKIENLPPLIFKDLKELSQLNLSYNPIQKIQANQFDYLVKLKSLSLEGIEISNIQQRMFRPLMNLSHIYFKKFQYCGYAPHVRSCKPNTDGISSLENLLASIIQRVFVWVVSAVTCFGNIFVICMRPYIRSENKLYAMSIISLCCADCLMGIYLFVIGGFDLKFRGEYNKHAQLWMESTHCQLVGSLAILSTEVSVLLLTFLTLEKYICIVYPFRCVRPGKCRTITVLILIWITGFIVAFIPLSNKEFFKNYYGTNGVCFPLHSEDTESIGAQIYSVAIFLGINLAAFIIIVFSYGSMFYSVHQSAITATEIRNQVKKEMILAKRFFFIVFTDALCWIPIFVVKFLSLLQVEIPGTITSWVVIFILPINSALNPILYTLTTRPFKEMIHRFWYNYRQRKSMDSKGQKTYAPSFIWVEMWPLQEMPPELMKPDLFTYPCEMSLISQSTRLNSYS
gsp antagonist – gsp mutant antagonism. Potency, µM (titrated, usually from 76.9 µM), inactives show top-dose activity change, negative = inhibition, hits mostly inhibitors. gsp-mutant cells, cAMP HTRF, 30 min. 340,000 tested, 0.4% active; calls by dose curve; cell line not stated here;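 further: intracellular cAMP measured with PDE inhibitor Ro 20-1724 present during compound exposure; potency means the concentration at half of the fitted maximal effect; on the % scale 0 is the no-effect control and ±100 the full control effect; nearly all actives have a fitted effect of over 65% in size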
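Measurement of cellular cAMP by homogeneous time-resolved fluorescence following a 30 min compound exposure at 37C. The PDE inhibitor […] was present throughout; the assay buffer was DPBS with 0.05% BSA and 0.005% Tween 20.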
Akt phos inh – Akt phosphorylation inhibition | Neuro2A IGF-stimulated pAkt S473 HTRF, 20 min; active compounds read low | activity change, % for hits at 50 µM | 360,000 tested, 0.32% active | AID 651550; in the data active means activity change below about -80%; inconclusive means mostly about -51% to -80%; further: on the % scale 0 is the no-effect control and ±100 the full control effect
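Neuro2A cells in DMEM with 0.5% FBS, overnight at 37 deg C, given compound at single 50 µM final, then IGF (6 nM final) for 20 min at 37 deg C. Lysed; phospho-Akt Ser473 by HTRF after 24 h, 665/615 ratio.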
RXFP1 agonist – activates the human relaxin receptor RXFP1 | 370,000 tested, 0.3% active | HEK293T-RXFP1 cAMP TR-FRET, 30 min; response scale: percent of porcine relaxin response, buffer zero | Potency, µM (titrated, usually from 57.5 µM), inactives show at the highest dose activation, actives largely listed as activators; active means well fitted activation curve with a large enough effect; inconclusive means small, poorly fitted or top-dose-only effect; further: potency means the concentration at half of the fitted maximal effect; on the % scale 0 is the no-effect control and ±100 the full control effect; nearly all actives have a fitted effect of over 60% in size
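HEK293T cells stably expressing RXFP1 were pretreated with the PDE4 inhibitor Ro 20174, exposed to compounds for 30 min at 37C, lysed, and cAMP was read by TR-FRET. Data normalized to buffer (basal) and 29 nM porcine relaxin (100%).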
Active calls of the source: *; i = inactive; ? = inconclusive; . = not tested or not shown; [ ] = another dose, or the depositor's remark. A selection: hits, their analogues and other compounds. The true share with any hit is near 1.3%.

SMILES	gsp ag	RXFP1 antagonist	gsp antagonist	Akt phos inh	RXFP1 agonist
COc1ccc(CCNC(=O)c2cc(-c3ccccc3)c(N3CCOCC3)s2)c(OC)c1OC	-18%	-7	32µM*	i	3%
Cc1ccccc1-c1cc(C(=O)Nc2sc(C(=O)OC(C)C)c(C)c2C#N)c2ccccc2n1	-28%	-65*	11µM*	i	1%
O=C(CN1C(=O)C2CC=CCC2C1=O)Nc1nc(-c2ccc(F)cc2)cs1 (stereo not given)	20%	-84*	-28%	i	1%
O=C(c1ccc2c(c1)N(Cc1ccccc1Cl)C(=O)c1ccccc1S2)N1CCCC1	.	-68*	.	.	-4%
OC[C@H]1O[C@@H](OCCc2ccc(O)cc2)[C@H](O)[C@@H](O)[C@H]1O	.	-6	.	.	.
Nc1ccc(C(=O)OCC(O)CO)cc1 (stereo not given)	.	9	.	.	.
CC(=O)OCC(=O)[C@@]12N=C(C)O[C@@H]1C[C@H]1[C@@H]3CCC4=CC(=O)C=C[C@]4(C)[C@H]3[C@@H](O)C[C@@]12C	.	1	.	.	.
COc1ccc(CN(CCC(c2ccc(F)cc2)C2CCOC(C)(C)C2)C(=O)c2ccco2)cc1 (stereo not given)	2%[15.4 µM]	-17	22µM*	i	1%
CC(C)NC(=O)/C(C#N)=C/c1ccc(N(C)C)o1	-1%[15.4 µM]	-23	35µM*	i	-4%
CCOc1ccc(S(=O)(=O)N2Cc3ccccc3CC2C(=O)Nc2ccc(NC(C)=O)cc2)cc1 (stereo not given)	.	.	.	.	0%
Cc1ccc2c(c1)cc(C(=O)NCc1ccc(F)cc1)n2C	.	-7	.	.	20%
CCOc1cccc(/C(O)=C2/C(=O)C(=O)N(Cc3cccnc3)C2c2ccco2)c1 (stereo not given)	29%	-4	10%	-116%*	10%
O=[N+]([O-])c1ccc(N2CCN(C(=S)Nc3ccccc3)CC2)cc1	-3%[15.4 µM]	-22	13%	i	0%
COc1ccc(-c2csc(NC(=O)c3ccc(C(C)(C)C)cc3)c2C(=O)O)cc1	-1%[15.4 µM]	-26	32µM*	i	.
CCOC(=O)N1CCN(c2nc(SC)nc3sc4c(c23)CC(C)(C)OC4)CC1	0%	0	-18%	-86%*	?
CCC1CN(C(=O)N2CCC(C(=O)NCCc3ccccc3C)CC2)c2ccccc2O1 (stereo not given)	.	-18	.	.	-3%
COCCn1c(=S)[nH]c2cc(C(=O)N3CCc4ccccc4C3)ccc2c1=O	-5%[15.4 µM]	-66*	-10%	i	1%
COc1cc(NC(=O)CSc2ncnc3c2cnn3Cc2ccccc2)cc(OC)c1	8%	0	-4%	i	2%
Cc1ccc(S(=O)(=O)Nc2ccccc2C(N)=O)cc1	24%	-5	9%	i	0%
O=C(c1cccs1)N1N=C(c2ccc(O)cc2)CC1c1ccccc1 (stereo not given)	11%	-2	?	i	-1%
CSc1cccc(NS(=O)(=O)c2ccc3[nH]cc(C(=O)N4CCCC4)c(=O)c3c2)c1	.	-3	.	.	2%
CC(NCC(O)COc1ccc2ccccc2c1)c1ccccc1 (stereo not given)	?	-87*	17%	i	0%
COc1ccc(CC(=O)NCC(c2cccs2)S(=O)(=O)c2ccc(Cl)cc2)cc1 (stereo not given)	.	-3	.	.	1%
COc1ccc(CCNC(=O)c2cnc3ccc(C)cn3c2=O)cc1OC	.	0	.	.	?
CCCc1cc(-c2[nH]ncc2-c2ccc3c(c2)OCCCO3)c(O)cc1O	?	-76*	-24%	i	-1%
SMILES	gsp ag	RXFP1 antagonist	gsp antagonist	Akt phos inh	RXFP1 agonist
c1ccc(COc2ccc(OCCCNC3CCCC3)cc2)cc1	28%	-86*	18%	i	1%
CC(=O)c1ccc(O)c(C(N)=O)c1	.	-18	.	.	.
CC(=O)Nc1ccc(Nc2nnc(-c3ccc(C)c(S(N)(=O)=O)c3)c3ccccc23)cc1	-29%[15.4 µM]	2	-1%	i	0%
COCCN(CCOC)c1ncnc2c1c(-c1ccccc1)cn2-c1ccc(C)c(Cl)c1	.	14	.	.	?
CN1/C(=C\C(=O)COc2ccc3c(c2)OCO3)C(C)(C)c2ccccc21	-4%	-19	40µM*	i	0%
CCCOc1ccc(C(=O)Nc2ccc3oc(-c4ccc(N(C)C)cc4)nc3c2)cc1	.	5	.	.	3.2µM*
COC(=O)c1cc(Br)c(=O)n(CCc2ccccc2)c1	2%	5	5%	.	4%
CC(C)c1ccc(NC(=O)c2ccc3c(c2)C(=O)N(Cc2cccnc2)C3=O)cc1	?	-12	35µM*	i	-1%
COc1cccc(/C=N/Nc2nccnc2Cl)c1O	-28%	-70*	-1%	i	0%
Cc1ccc(OCC(=O)N(Cc2ccco2)Cc2ccco2)cc1C	.	-60*	.	.	0%
Cc1cccc(Nc2nc(-c3ccc(F)cc3)cs2)n1	-42%[15.4 µM]	-78*	-3%	i	0%
Cc1cccc(Cn2c(C)c(C)c3cc(C(=O)NCc4ccco4)ccc32)c1	.	-19	.	.	-1%
CCN=C1SC(CC(=O)NC2CCCCC2)C(=O)N1CC (stereo not given)	8%	3	-2%	i	1%
O=C(Nc1ccccc1O)c1ccccc1O	11%	8	25µM*	i	-2%
CCN(CC)C(=O)c1sc2[nH]c(=S)n(-c3ccccc3)c(=O)c2c1C	?	-67*	1%	i	11%
COc1ccc(C(=O)Nc2nnc(S(=O)(=O)N(C)c3ccc(C)cc3)s2)cc1	.	-10	.	.	0%
COC(=O)C1=C(C)N(Cc2ccccc2)C(=S)N[C@H]1CCc1ccccc1	.	.	.	.	0%
COc1ccc(NC(=O)c2cc3c(-c4ccc(OC)c(OC)c4)nn(C)c3s2)cc1OC	-20%	1	-24%	i	0%
O=C(CSc1ccccc1)Nc1ccncc1	1%	2	-4%	-139%*	4%
O=C(Nc1cc(Cl)ccc1O)c1snnc1-c1ccccc1	20%	-3	22µM*	i	3%
COc1ccc(-c2nn(C)c3sc(C(=O)NCc4ccco4)cc23)cc1OC	13µM*	-6	29%	i	?
CC(=O)c1ccc(NC(=O)CSc2nnc(-c3ccco3)c(-c3ccco3)n2)cc1	20%	-71*	-13%	i	-3%
COc1ccc(C(C)C)cc1S(=O)(=O)NCCCn1ccnc1	-75%	-63*	7%	i	-1%
CCC(C)NC(=O)c1ccc2c(c1)N=C(C)c1cc(C)ccc1S2 (stereo not given)	.	.	.	.	-3%
CN1CCN(Cc2cc(=O)oc3ccc(Cl)cc23)CC1	-13%	-2	13%	-104%*	2%
Cc1ccc(N2C(=O)N3[C@H](c4cccc(C)c4)[C@@H]4C(=O)N(Cc5ccccc5)C(=O)[C@@H]4[C@]3(C)C2=O)cc1	-22%	.	-2%	i	1%
CCOC(=O)C1=C(N)Oc2c(oc(CO)cc2=O)C1c1c(F)cccc1Cl (stereo not given)	-7%	3	-4%	-109%*	0%
COc1ccc([C@]23Cc4ccccc4C(O2)c2c(cc(C)n(Cc4ccccc4)c2=O)O3)cc1	.	.	.	.	4%[11.5 µM]
CC(=O)O[C@@H]1C(=O)O[C@H]2[C@@H]1OC(=O)[C@@H]2OC(C)=O	.	21	.	.	.
CN1N=C(C(N)=O)CCC1=O	.	-3	.	.	.
